From PubChem BioAssay AID588345 (Broad Institute, 2011)
In all, about 1,300 compounds went through this assay and about 850 (65%) were called active. About 1% were inconclusive and are not listed. How the calls were made is not given here. The set was probably picked from earlier hits. These entries were drawn from the full list. Potency and affinity values are given separately.

Target: Dual specificity tyrosine-phosphorylation-regulated kinase 1A (Rattus norvegicus) (UniProt Q63470)
Test: Dyrk1A enzyme activity inhibition – biochemical, cherry-pick, plate reader, 2124-01, dose response (AID 588345)
Conditions: Dyrk1A kinase biochemical assay; series mostly up to 12 µM

outcome, inactive:
Cc1cc(=O)oc2ccc(OC(=O)c3cccc(S(=O)(=O)N4CCOCC4)c3)cc12
COc1cccc(Nc2nc(NCCO)c3ccccc3n2)c1
CCc1cc2c(NC3CCCC3)ncnc2s1
CCCCCC1CC(CC(C)C(=O)Nc2nncs2)C(=O)O1 (centres undefined)
CCC(C)NC(=O)C1CCCN(S(=O)(=O)c2ccc3c(c2)CC(C)N3C(=O)C2CC2)C1 (centres undefined)
Clc1ccc(C2CC(c3cccs3)n3ncnc3N2)c(Cl)c1 (centres undefined)
O=C(Cn1c(-c2cncs2)nc2ccccc21)NCc1ccccc1
Cn1c(=O)[nH]c2cc3ccccc3cc21
S=c1sc2ccccc2n1CCc1ccncc1
COc1ccc(N(CC(=O)Nc2ccc3c(c2)OCCO3)S(=O)(=O)c2c(C)nn(C)c2C)cc1
CC(C)(C)C1=Nn2c(nnc2-c2ccccc2F)SC1
O=C(Nc1ccc2cn[nH]c2c1)c1c(Cl)cccc1Cl
COc1ccc(N/C=C2\C(=O)CCc3c2oc2cc(Cl)c(O)c(Cl)c32)cc1
Oc1c(Cl)c(Cl)c2ncccc2c1Cl
Oc1cccc2c(-c3nn[nH]n3)ccnc12
Fc1ccccc1-c1nc(-c2ccc(-c3nn[nH]n3)cc2)no1
COc1ccc(-c2cn[nH]c2C)cc1
Cc1cc(C)c(CN2CCN(C(=O)Cn3ccc(N)nc3=O)CC2)c(C)c1
CCCCCCCCCCCCN1[C@@H](CC(=O)OC)c2cc(C(F)(F)F)ccc2S1(=O)=O
CC(=O)c1cccc(NC(=O)Nc2ccc3c(c2)N(C)C(=O)CS3)c1
CSc1nnc(-c2cc3c(-c4ccccc4)nn(C)c3s2)n1C
Cn1cnc2c(=O)sc3ccccc3c21
O=C(C1CC(=O)N(C2CCCC2)C1)N1CCN(c2ccc(F)cc2)CC1 (centres undefined)
c1csc(CNc2ncnc3ccc(-c4ccc5c(c4)OCCO5)cc23)c1
O=C(NCc1ccccc1)C1=C[C@H](c2ccccc2)C[C@H](OCc2ccc(CO)cc2)O1
c1ccc(-c2nnc(CSc3ccc4c(c3)OCCO4)o2)cc1
O=[N+]([O-])c1ccc2c(c1)C(=NO)c1cc(F)ccc1-2
O=C(O)CCC(=O)Nc1ccc(N2CCCCCC2)cc1
Cc1cccc(Nc2nc(N)c([N+](=O)[O-])c(N3CCC(C)CC3)n2)c1
CCC1NC(C(=O)O)Cc2c1[nH]c1ccccc21 (centres undefined)
COC(=O)c1nccc2c1[nH]c1ccccc12
CC(C)C[C@H]1COCCS(=O)(=O)N1Cc1ccc(Cl)c(Cl)c1
CCOC(=O)Cn1c(-c2cccnc2Cl)nc2ccccc21
O=C(CN1CCOCC1)Nc1nc2ccc([N+](=O)[O-])cc2s1
CC1CCc2nc(NC(=O)c3ccc(N4C(=O)CCC4=O)cc3)sc2C1 (centres undefined)
CC1CCc2nc(NC(=O)CN3CCN(Cc4ccc5c(c4)OCO5)CC3)sc2C1 (centres undefined)
Cc1noc(C)c1-c1ccc2ncnc(NC(C)c3ccco3)c2c1 (centres undefined)
O=C(Nc1cccc(Cl)c1)ON=C1c2ccccc2-c2ccccc21
CCC(=O)Nc1c(C#N)c2nc3ccccc3nc2n1-c1ccccc1C
Cc1ccc(NC(=S)Nc2ccc3cn[nH]c3c2)cc1
COc1ccc2c(c1)C(=O)N1[C@H]3c4cc(C)ccc4OC[C@@H]3[C@H](c3ccccc3)[C@]1(C)C(=O)N2
Cc1c(C(=O)O)sc2nc(-c3cccs3)cc(C(F)(F)F)c12
O=C1CCCC2=C1Sc1ccc(Cl)cc1N2
O=C1c2ccccc2S(=O)(=O)N1Cc1nnc(-c2ccccc2Br)o1
CC(C)=CCc1cc(-c2oc3cc(O)cc(O)c3c(=O)c2O)ccc1O
O=C(Nc1ncc2c(n1)-c1ccccc1CC2)c1ccc(Cl)cc1
CCOCCCNC(=O)C(NC(=O)c1ccc(=O)[nH]c1)c1ccc(Cl)cc1 (centres undefined)
Cc1cccc(C(C)n2nnc3ccccc32)c1O (centres undefined)
O=c1oc(-c2ccc(O)c(O)c2)cc2cc(O)cc(O)c12
O=c1cc(-c2ccc(O)cc2)oc2c(O)c(O)c(O)c(O)c12
CN(C)CCCOC(=O)COc1ccc(Br)cc1
CCn1c(NC(=O)c2ccccc2)c(-c2cccs2)c(=O)c2ccccc21
CCN(CC)C(=O)Oc1ccc2c(c1)O/C(=C\c1ccco1)C2=O
O=c1cc(-c2ccco2)oc2c1ccc1ccccc12
COc1cc(/C=C2\SC(N)=NC2=O)ccc1O
OC(c1cc(C(F)(F)F)nc2c(Cl)cc(Cl)cc12)C1CCCCN1 (centres undefined)
O=C(O)c1cccc2c1/C(=N/O)c1ccccc1-2
CCn1c2ccccc2c2nc3cc(C(=O)O)ccc3nc21
S=C(Nc1cccnc1)Nc1cccc2cnccc12
COc1ccc(NC(=S)N(CCc2c(C)[nH]c3ccccc23)Cc2cccnc2)cc1
Cc1cc2nncn2c2ccccc12
COc1ccc(NC(=O)N(C)C[C@H]2Oc3c(NS(=O)(=O)c4cccs4)cccc3C(=O)N([C@@H](C)CO)C[C@@H]2C)cc1
C[C@@H]1C=C(C(=O)NCc2nc3ccccc3[nH]2)O[C@H](OCCCCO)C1
O=C1CN(C(=O)C2CCC(=O)N(CCc3ccc(Cl)cc3)C2)CCN1 (centres undefined)
COc1ccc2oc(N)c(C=O)c(=O)c2c1
COc1ccc2nc(C)c3c(c2c1)OC(C(C)(Cl)Br)C3 (centres undefined)
c1cnc2ncc3sccc3c2c1
O=c1c(O)c(-c2cc(O)c(O)c(O)c2)oc2cc(O)cc(O)c12
O=c1c(O)c(-c2ccccc2)oc2cc(O)cc(O)c12
Cc1cccc(CNc2ncnc3ccc(-c4ccc5c(c4)OCO5)cc23)c1
O=C(CN1CCOCC1)Nc1nc2ccc(F)cc2s1
COc1ccc(OC)c(N=c2oc3cc(O)ccc3cc2C(N)=O)c1
NC(=O)c1cc2ccc(O)cc2oc1=Nc1ccccc1
COc1ccc2nc(-n3c(O)c(C4=c5ccccc5=NC4=O)[nH]c3=S)sc2c1
